From the supplement of paper PMC10849652 come the findings set out here.

About 7,900 targets were measured; listed, in parts, are those with a hit and a random draw of the rest. About 0.6% of all pairs of compound and target were hits. A number with no mark means an inactive call.

Sequence of UniProt Q8IZ69 (Q8IZ69 whole entry, looked up): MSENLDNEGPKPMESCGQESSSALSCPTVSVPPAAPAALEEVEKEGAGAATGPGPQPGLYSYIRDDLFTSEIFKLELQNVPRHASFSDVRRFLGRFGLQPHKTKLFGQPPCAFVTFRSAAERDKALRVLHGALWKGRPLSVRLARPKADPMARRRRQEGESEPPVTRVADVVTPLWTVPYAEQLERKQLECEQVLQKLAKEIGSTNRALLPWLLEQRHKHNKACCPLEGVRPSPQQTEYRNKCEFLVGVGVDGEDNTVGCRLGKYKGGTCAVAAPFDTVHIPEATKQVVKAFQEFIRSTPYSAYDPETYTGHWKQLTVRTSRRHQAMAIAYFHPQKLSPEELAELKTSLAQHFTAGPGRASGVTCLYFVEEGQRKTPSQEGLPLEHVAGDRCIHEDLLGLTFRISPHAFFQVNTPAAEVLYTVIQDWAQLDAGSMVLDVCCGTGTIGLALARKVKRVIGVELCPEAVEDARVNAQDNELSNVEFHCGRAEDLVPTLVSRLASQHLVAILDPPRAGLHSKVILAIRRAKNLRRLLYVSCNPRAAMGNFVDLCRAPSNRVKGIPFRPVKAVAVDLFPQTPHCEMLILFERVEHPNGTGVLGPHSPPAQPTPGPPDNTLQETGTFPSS
Sequence of UniProt P02585 (P02585 whole entry, looked up): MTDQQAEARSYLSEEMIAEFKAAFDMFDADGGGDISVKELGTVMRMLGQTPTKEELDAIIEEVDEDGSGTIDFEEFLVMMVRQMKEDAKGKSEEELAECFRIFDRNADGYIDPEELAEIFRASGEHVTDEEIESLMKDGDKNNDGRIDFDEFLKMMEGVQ
Sequence of UniProt Q9NX61 (Q9NX61 whole entry, looked up): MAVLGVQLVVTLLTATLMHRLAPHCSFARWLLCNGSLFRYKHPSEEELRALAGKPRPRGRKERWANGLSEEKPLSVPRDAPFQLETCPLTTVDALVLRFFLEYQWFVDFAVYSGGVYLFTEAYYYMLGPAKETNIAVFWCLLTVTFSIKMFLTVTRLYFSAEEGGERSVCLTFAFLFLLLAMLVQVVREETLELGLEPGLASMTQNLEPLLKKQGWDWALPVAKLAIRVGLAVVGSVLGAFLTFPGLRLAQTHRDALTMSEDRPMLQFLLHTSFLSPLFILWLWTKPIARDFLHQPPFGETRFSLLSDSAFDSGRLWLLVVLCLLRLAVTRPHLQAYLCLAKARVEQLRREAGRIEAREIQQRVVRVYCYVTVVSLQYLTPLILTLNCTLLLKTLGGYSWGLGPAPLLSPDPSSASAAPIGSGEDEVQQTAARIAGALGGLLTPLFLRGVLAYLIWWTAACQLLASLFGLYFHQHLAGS
Sequence of UniProt P51809 (P51809 whole entry, looked up): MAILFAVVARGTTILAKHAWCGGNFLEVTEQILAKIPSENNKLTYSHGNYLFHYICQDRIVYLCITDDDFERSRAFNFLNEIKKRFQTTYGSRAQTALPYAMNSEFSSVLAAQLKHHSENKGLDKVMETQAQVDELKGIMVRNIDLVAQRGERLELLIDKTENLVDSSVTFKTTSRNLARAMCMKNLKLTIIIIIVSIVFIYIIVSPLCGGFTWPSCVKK
Sequence of UniProt O60784 (O60784 whole entry, looked up): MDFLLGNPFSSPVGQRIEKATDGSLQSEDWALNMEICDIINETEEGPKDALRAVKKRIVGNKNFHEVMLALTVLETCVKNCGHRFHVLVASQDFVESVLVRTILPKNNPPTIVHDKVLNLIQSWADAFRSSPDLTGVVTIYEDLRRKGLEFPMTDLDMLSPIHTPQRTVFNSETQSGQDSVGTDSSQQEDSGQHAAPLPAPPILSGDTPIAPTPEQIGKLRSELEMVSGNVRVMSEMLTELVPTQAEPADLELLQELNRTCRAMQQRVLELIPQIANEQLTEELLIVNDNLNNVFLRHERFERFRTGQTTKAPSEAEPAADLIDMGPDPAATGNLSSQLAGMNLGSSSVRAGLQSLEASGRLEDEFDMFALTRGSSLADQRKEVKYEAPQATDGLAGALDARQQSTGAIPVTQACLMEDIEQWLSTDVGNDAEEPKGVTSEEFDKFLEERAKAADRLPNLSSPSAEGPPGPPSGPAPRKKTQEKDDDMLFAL
Sequence of UniProt Q9NP79 (Q9NP79 whole entry, looked up): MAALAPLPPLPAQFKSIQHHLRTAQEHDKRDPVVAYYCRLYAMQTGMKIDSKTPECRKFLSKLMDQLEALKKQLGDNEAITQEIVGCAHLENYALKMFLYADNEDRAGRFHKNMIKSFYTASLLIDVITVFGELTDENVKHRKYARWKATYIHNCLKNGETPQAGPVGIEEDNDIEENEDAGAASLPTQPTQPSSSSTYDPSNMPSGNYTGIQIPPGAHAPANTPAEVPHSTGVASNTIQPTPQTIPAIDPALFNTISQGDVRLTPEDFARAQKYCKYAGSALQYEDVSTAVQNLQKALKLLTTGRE
Sequence of UniProt Q9Y4E8 (Q9Y4E8 whole entry, looked up): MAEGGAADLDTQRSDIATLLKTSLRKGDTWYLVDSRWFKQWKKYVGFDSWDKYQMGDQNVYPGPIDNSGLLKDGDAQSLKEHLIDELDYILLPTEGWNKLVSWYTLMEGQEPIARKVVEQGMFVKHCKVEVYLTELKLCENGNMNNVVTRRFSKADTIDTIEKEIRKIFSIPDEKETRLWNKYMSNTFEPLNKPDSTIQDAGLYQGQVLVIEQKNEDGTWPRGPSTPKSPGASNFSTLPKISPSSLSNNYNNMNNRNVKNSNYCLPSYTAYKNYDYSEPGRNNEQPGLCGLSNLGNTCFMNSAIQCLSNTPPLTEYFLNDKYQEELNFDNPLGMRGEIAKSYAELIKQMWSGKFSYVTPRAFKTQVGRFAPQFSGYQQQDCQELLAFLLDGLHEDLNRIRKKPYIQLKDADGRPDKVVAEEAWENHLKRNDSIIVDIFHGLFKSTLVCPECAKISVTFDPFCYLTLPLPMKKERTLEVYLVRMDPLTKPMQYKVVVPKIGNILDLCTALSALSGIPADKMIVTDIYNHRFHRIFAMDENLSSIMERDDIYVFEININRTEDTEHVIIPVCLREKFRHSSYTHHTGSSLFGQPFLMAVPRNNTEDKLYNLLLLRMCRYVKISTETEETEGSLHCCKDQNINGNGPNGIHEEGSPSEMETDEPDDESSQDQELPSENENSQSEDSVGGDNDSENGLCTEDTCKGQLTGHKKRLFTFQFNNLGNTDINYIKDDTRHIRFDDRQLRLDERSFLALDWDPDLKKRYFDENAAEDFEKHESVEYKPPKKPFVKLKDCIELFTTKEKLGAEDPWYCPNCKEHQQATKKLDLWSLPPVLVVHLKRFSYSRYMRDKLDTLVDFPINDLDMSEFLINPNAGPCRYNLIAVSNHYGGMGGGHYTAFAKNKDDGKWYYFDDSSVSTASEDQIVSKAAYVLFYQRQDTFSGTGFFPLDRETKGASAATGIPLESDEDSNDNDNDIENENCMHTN
Sequence of UniProt Q7Z6J8 (Q7Z6J8 whole entry, looked up): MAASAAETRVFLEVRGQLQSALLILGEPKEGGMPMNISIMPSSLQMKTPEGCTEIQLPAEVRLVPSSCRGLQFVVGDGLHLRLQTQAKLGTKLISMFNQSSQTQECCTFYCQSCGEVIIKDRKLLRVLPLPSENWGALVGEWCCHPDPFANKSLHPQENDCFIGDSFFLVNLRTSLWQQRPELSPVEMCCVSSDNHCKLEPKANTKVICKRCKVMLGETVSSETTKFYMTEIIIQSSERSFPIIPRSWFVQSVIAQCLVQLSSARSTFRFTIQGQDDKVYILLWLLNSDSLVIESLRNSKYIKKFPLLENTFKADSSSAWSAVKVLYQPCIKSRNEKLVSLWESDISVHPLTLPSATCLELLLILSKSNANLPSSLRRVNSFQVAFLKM
Sequence of UniProt Q9BTX3 (Q9BTX3 whole entry, looked up): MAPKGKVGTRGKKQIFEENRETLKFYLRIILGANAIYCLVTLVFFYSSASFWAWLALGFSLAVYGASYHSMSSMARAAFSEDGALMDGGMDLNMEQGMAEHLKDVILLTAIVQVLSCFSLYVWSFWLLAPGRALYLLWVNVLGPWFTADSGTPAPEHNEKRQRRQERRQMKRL
Sequence of UniProt P54578 (P54578 whole entry, looked up): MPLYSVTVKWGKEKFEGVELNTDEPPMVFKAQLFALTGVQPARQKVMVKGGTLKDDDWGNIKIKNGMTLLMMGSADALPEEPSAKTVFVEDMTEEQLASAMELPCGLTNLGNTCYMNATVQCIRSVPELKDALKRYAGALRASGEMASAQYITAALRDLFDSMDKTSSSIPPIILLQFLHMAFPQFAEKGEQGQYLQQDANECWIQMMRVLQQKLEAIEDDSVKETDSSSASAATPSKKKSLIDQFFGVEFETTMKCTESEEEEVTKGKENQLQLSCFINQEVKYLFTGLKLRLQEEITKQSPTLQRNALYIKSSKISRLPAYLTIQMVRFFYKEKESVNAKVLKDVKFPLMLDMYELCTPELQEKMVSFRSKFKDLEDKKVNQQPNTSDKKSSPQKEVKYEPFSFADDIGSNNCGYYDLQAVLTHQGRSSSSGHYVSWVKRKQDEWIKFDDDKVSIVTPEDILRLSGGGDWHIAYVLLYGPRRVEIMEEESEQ
Sequence of UniProt Q9C037 (Q9C037 whole entry, looked up): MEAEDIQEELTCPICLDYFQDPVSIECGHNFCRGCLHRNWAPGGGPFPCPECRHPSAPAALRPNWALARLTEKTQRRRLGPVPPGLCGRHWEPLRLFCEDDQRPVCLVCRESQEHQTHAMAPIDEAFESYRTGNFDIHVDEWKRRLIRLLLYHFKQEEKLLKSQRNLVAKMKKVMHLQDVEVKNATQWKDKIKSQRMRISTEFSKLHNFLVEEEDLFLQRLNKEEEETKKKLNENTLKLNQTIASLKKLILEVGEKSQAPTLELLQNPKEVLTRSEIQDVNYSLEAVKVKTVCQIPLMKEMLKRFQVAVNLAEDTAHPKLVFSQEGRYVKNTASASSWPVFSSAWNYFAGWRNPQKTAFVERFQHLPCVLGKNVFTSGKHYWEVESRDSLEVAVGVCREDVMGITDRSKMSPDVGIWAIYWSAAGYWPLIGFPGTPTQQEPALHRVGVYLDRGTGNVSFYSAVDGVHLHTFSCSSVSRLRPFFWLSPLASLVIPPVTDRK

Compound in the assay: C1=CC=C2C(=C1)C3=NNC4=CC=CC(=C43)C2=O
Nature of the assay: log2 fold change, soluble protein after heating vs DMSO (PISA); higher = thermal stabilisation; K562 cells, 10 uM, 30 min; active = over 0.2 and 3.5 SD of the protein, either way, in both replicates (recomputed). The gist of the method:
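Aliquots of K562 cells (2×10^6 cells/mL) treated with 10 μM compound for 30 min were heated for 3 min over 48°C-58°C. After pooling and extraction in PBS with 0.5% NP-40 at 4°C, soluble protein from a 21,000xg, 90 min spin was quantified by TMTpro 16plex LC-MS/MS with channel sums equalised. Thermal stability is expressed against control samples, from duplicates, as a log2 fold change.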
With VPS72 isoform 2 (UniProt Q15906), the log2 fold change is -0.134. Consider UBE2J1 (UniProt Q9Y385), for which the log2 fold change was 0.036. Turning to WDR43 (UniProt Q15061), the log2 fold change was 0.017.

With UCHL5 isoform 3 (UniProt Q9Y5K5), the log2 fold change was 0.102.

As to TMEM161A (UniProt Q9NX61), the log2 fold change was -0.006. On to VPS50 (UniProt Q96JG6), for which the log2 fold change was -0.019. As to XRCC6 (UniProt P12956), the log2 fold change is -0.036. On to WRB (UniProt O00258), for which the log2 fold change was -0.042. The figure for TMEM214 (UniProt Q6NUQ4) is -0.025; for TOM1 isoform 2 (UniProt O60784) it is 0.004; for UBE3D (UniProt Q7Z6J8) it is -0.006. For TOE1 (UniProt Q96GM8), the log2 fold change was -0.035. For the target TRMT2A (UniProt Q8IZ69), the log2 fold change was -0.09.

On to VAMP7 (UniProt P51809), for which the log2 fold change was -0.001. As to VTA1 (UniProt Q9NP79), the log2 fold change was 0.029. Turning to VPS41 (UniProt P49754), the log2 fold change is 0.031. Turning to TMEM208 (UniProt Q9BTX3), the log2 fold change was -0.098. For the target USP14 (UniProt P54578), the log2 fold change is 0.015.

For TRIM4 (UniProt Q9C037), the log2 fold change was 0.135. Regarding TMEM41A (UniProt Q96HV5), the log2 fold change was 0.013.

TRAM1 (UniProt Q15629): the log2 fold change was -0.151. With USP15 (UniProt Q9Y4E8), the log2 fold change was 0.012. Take TNNC2 (UniProt P02585): the log2 fold change is -0.026.
